Laboratory results reported in PubChem BioAssay (NCI).
Compounds without any hit were thinned out: in the full panel of roughly 79,000, 15% have a hit. Rule as the data show it: active = growth inhibition above about 70%; inactive = the rest.

Assays:
[1] = NCI Yeast Anticancer Drug Screen. Data for the rad50 strain (AID 155);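 also: 0% = growth of vehicle-only cultures of the same strain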; conditions: S. cerevisiae rad50 strain growth inhibition; at 50.0 µM; hits give high values
In short: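 Compounds were tested on a yeast strain with an engineered DNA damage repair alteration; the reported value is growth inhibition normalised to vehicle treatment.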

[2] = NCI Yeast Anticancer Drug Screen. Data for the mec2-1 strain (AID 157); conditions: S. cerevisiae mec2-1 strain, at 50.0 µM, hits give high values
In short: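 Compounds were applied to mec2-1 yeast cells. Their growth was then compared with that of vehicle-treated cultures to give growth inhibition.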

[3] = NCI Yeast Anticancer Drug Screen. Data for the sgs1 mgt1 strain (AID 161);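 also: 0% = growth of cultures given vehicle only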; conditions: S. cerevisiae sgs1 mgt1 strain, at 50.0 µM, hits give high values
In short: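 Percent growth inhibition was derived by comparing compound-exposed mutant yeast with vehicle-exposed cultures. The strain carries alterations in DNA damage repair.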

[4] = NCI Yeast Anticancer Drug Screen. Data for the cln2 rad14 strain (AID 165);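 also: 0% = growth equal to vehicle treated cultures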; conditions: S. cerevisiae cln2 rad14 strain, at 50.0 µM, hits give high values
In short: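 Strain: cln2 rad14 yeast, altered in cell cycle control and DNA damage repair. Read-out: growth inhibition vs vehicle.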

[5] = NCI Yeast Anticancer Drug Screen. Data for the bub3 strain (AID 167); conditions: S. cerevisiae bub3 mutant strain, at 50.0 µM, hits give high values
In short: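 Growth of a checkpoint-deficient yeast mutant is measured after compound exposure. Values represent inhibition relative to vehicle.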

[6] = NCI Yeast Anticancer Drug Screen. Data for the mlh1 rad18 strain (AID 175); conditions: S. cerevisiae mlh1 rad18 strain growth inhibition; at 50.0 µM; hits give high values
In short: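 A repair-deficient yeast strain is exposed to test compound, and growth is scored relative to vehicle-treated controls.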

Measured: growth inhibition

CCC(C)(C)c1ccc(OCCOc2ccc(C(=O)O)cc2[N+](=O)[O-])cc1
inactive: [1] -4.1% | [2] 12.2% | [3] -3.9% | [4] -17.6% | [5] -6.6% | [6] -20.1%

CNCc1cccc(OC)c1OC
inactive: [1] -1.05% | [2] -5.4% | [3] -2.35% | [4] -0.6% | [5] 16.2% | [6] -2.7%

CC1=C(N2CCCCC2)S(=O)(=O)c2ccccc2C1
inactive: [1] 42.6% | [2] 3.6% | [3] 26.5% | [4] -19.6% | [5] 8.15% | [6] 44%

CCCNC(C)=O
inactive: [1] 12.2% | [2] -26.1% | [3] -24.9% | [4] -27.1% | [5] -8.55% | [6] -1.25%

Cc1cc(=O)c2c([nH]1)c1c(c3[nH]c(C)cc(=O)c32)Oc2ccccc2O1
inactive: [1] 65.2% | [2] 5% | [3] -2.95% | [4] -10.6% | [5] -5.55% | [6] 27.9%

CC(=O)C(C(C)=O)C(c1cccnc1)C(C(C)=O)C(C)=O
inactive: [1] 2.7% | [2] 0.65% | [3] 10% | [4] 0.1% | [5] 25.3% | [6] -10.5%

Cc1ccc(Cl)cc1NC(=O)Oc1ccc(C(C)(C)C)cc1Br
inactive: [1] 54.3% | [2] 57.1% | [3] 11.7% | [4] 1.5% | [5] 19.9% | [6] 60.2%

CCCCCCCCCC(C)=O
inactive: [1] -9.8% | [2] -4.4% | [3] -16% | [4] -17.9% | [5] 4.45% | [6] -12.2%

O=C(Cl)c1c(F)c(F)c(F)c(F)c1F
inactive: [1] -29.6% | [2] -26.1% | [3] -7.4% | [4] 19.4% | [5] 1.25% | [6] -18.9%

CC(C)(C)/C(CC(=O)CCC(=O)Nc1ccc(Cl)cc1)=N\NC(N)=S
inactive: [1] 11.7% | [2] -6.75% | [3] 19.1% | [4] 9.75% | [5] 1.65% | [6] 20.8%

COc1cccc(CCNC(=O)Cc2ccccc2CCO)c1
inactive: [1] -5.8% | [2] -7.8% | [3] -46.8% | [4] 9.35% | [5] -37.9% | [6] -53.8%

Cc1cn(C2CC(N=[N+]=[N-])C(CO)O2)c(=O)[nH]c1=O (stereo unspecified)
inactive: [1] -0.7% | [2] -0.4% | [3] -39.5% | [4] 14.1% | [5] 0.05% | [6] -15.6%

O=C1CCC(=O)Nc2ccc3nc4ccccc4c(c3c2)SCCCCCCCCCCCCSc2c3ccccc3nc3ccc(cc23)N1
inactive: [1] -22.4% | [2] -15.2% | [3] -15.2% | [4] -36.4% | [5] -8.4% | [6] -0.85%

COC(=O)C(CO)NC(=O)C(CC(C)C)NC(=O)C(CC(C)C)NC(=O)OCc1ccccc1 (stereo unspecified)
inactive: [1] 34.6% | [2] 4.5% | [3] 16.6% | [4] 11.6% | [5] -5.1% | [6] 13.2%

CC(=O)O[C@@H]1[C@@H](C)[C@]2(CC(c3ccoc3)OC2O)C2CCC3O[C@]3(C)[C@]2(C)[C@@H]1OC(C)=O (stereo partly specified)
inactive: [1] -16% | [2] -20.1% | [3] -42.6% | [4] -12.2% | [5] -39.5% | [6] -28.4%

c1cc2c3c(c1)ccc1cccc(c13)C2
inactive: [1] 39.6% | [2] -26.2% | [3] 12.8% | [4] 11.9% | [5] 24.6% | [6] 27.1%

O=C1CCCC1Sc1ccccn1 (stereo unspecified)
inactive: [1] -14.4% | [2] -11.5% | [3] -29.6% | [4] -8.5% | [5] -7.15% | [6] -32.2%

CCOC(=O)C(C)(C)O
inactive: [1] 18.8% | [2] 14% | [3] 1.05% | [4] -35.9% | [5] 9.05% | [6] 19.2%

CC(Nc1ccc([N+](=O)[O-])cc1)S(=O)(=O)O (stereo unspecified)
inactive: [1] 7.4% | [2] -0.2% | [3] 13.4% | [4] 16.6% | [5] 12.4% | [6] 18.4%

Cc1ccc(NC(=O)CCC(=O)C(C#N)c2ccc(Cl)cc2)cc1C (stereo unspecified)
inactive: [1] -8.25% | [2] -7.95% | [3] 8.55% | [4] 4.75% | [5] 8.4% | [6] 0.25%

Cc1cc(Cl)ccc1N=C1NC(=O)C(CC(=O)Nc2cccc(Cl)c2)S1 (stereo unspecified)
inactive: [1] 28.6% | [2] 15% | [3] -8.85% | [4] 27.6% | [5] 1.8% | [6] 10.2%

COC1OC(COC(=O)c2ccccc2)C(OC(=O)c2ccccc2)C1NC(C)=O (stereo unspecified)
inactive: [1] 14.1% | [2] 18.7% | [3] 12.7% | [4] 62.1% | [5] 39.1% | [6] 28.4%

Cc1ccc2cc(CCCC(=O)O)ccc2c1
inactive: [1] 43.4% | [2] 25.8% | [3] 38.7% | [4] 31.6% | [5] 40.9% | [6] 24.9%

OCC1(CO)CCCO1
inactive: [1] 4.15% | [2] -21.9% | [3] -10.4% | [4] 5.1% | [5] -0.4% | [6] 2.55%

CCCCC1NC(=O)OC1=O (stereo unspecified)
inactive: [1] -23.6% | [2] -31.4% | [3] -11.2% | [4] 1.9% | [5] -20.2% | [6] -33.4%

O=C(c1ccccc1)c1oc2ccc(Br)cc2c1-c1cnn(-c2ccccc2)c1
inactive: [1] 29.2% | [2] -9.5% | [3] 11.9% | [4] 15.1% | [5] -3.85% | [6] 22.1%

CCCOC(=O)c1cccnc1C(=O)OCCC
inactive: [1] -0.2% | [2] -10.2% | [3] 1.5% | [4] -22.4% | [5] -2.5% | [6] -6.4%

Cc1cccc2c1sc1c(C)cc(C(=O)CCC(=O)O)cc12
inactive: [1] 9% | [2] 11.2% | [3] 5.3% | [4] 3.4% | [5] 20.4% | [6] 25.4%

CCN(CC)c1cc2oc(=O)cc(C)c2cc1NC(=O)c1cc([N+](=O)[O-])cc([N+](=O)[O-])c1
inactive: [1] -0.6% | [2] -0.7% | [3] -2.1% | [4] -0.4% | [5] 0% | [6] 15.3%

NC1c2c(Br)sc(N3CCCC3)c2C(=O)C1O (stereo unspecified)
inactive: [1] 8.05% | [2] -3.5% | [3] -5.25% | [4] -5.35% | [5] -16.4% | [6] -30.3%

O=C1CN(c2cccc(C(F)(F)F)c2)C(=O)CN1CCN1CC(=O)N(c2cccc(C(F)(F)F)c2)CC1=O
inactive: [1] -30.6% | [2] -6.4% | [3] -3.55% | [4] -6.45% | [5] -14.1% | [6] -5.2%

CC(=O)Oc1ccccc1C(=O)OC(=O)c1ccccc1OC(C)=O
inactive: [1] 5.3% | [2] -10.2% | [3] -1.7% | [4] -9.85% | [5] 0% | [6] 6.75%

CNc1ncc(-c2nnnn2-c2ccccc2)c(CN(C)C)n1
inactive: [1] -36% | [2] -3.05% | [3] -3.4% | [4] 5.1% | [5] -3.45% | [6] 25.2%

O=C(c1ccccc1C(=O)N1CCCO1)N1CCCO1
inactive: [1] -0.45% | [2] -8.3% | [3] 6.9% | [4] -15.8% | [5] 6.15% | [6] 16.9%

O=C(O)CCSc1nc2c(=O)[nH][nH]c(=O)c2n1Cc1ccccc1
inactive: [1] 7.2% | [2] -13.2% | [3] 7.05% | [4] -53.1% | [5] -0.75% | [6] 9.7%

COc1ccc2ccc3nonc3c2c1
inactive: [1] 17.1% | [2] 4.7% | [3] 9% | [4] -40.5% | [5] 6.4% | [6] 1.45%

NNC(=O)CC(N)C(=O)O (stereo unspecified)
inactive: [1] 9% | [2] 4.4% | [3] -4.2% | [4] -20.7% | [5] 1.15% | [6] 2%

COc1ccc(C=C2C(=O)OC(C)(C)OC2=O)cc1OC
inactive: [1] -6.7% | [2] -8.85% | [3] -8.5% | [4] 30% | [5] -23.8% | [6] -4.85%

CS/C(=N/S(=O)(=O)c1ccccc1)NNC(=S)Nc1ccc(C(C)C)cc1
inactive: [1] 14% | [2] -12.6% | [3] 27.2% | [4] 22.6% | [5] 28.3% | [6] 25.9%

CCCCCCNC(=O)C1=C(C)NC(C)=C(C(=O)NCCCCCC)C1
inactive: [1] 4.9% | [2] 1.35% | [3] -6.4% | [4] -24.9% | [5] 6.8% | [6] -42.2%

N#CC1CCCCCC1
inactive: [1] 0.8% | [2] -12.4% | [3] 5.7% | [4] 2.6% | [5] 8.15% | [6] 5.85%
